Screening data deposited in PubChem by National Center for Advancing Translational Sciences (NCATS).
Most compounds without a hit are left out; they make up all but 7.3% or so of the library.
ELG1 genotox = induces genotoxicity in HEK293T cells with luciferase-tagged ELG1. hit rate 1.3% among 330,000. Potency, µM (doses to about 46 µM), for the others: at the top dose activity change, positive = activation, usual class: activators. HEK293T ELG1-luciferase reporter, luminescence, 16 h. AID 504466; further: % of control where 0% means no effect; nearly all actives have a fitted effect of over 60% in size
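Genotoxicity was scored as increased ELG1-luciferase reporter signal, measured by ONE-Glo luminescence (30 min, room temperature). Compound or vehicle exposure of the HEK293T reporter cells lasted 16 hr at 37°C.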
SMN2 splice enh = increases expression of the SMN2 splice variant; HEK293 SMN2-luciferase splicing reporter, luminescence, 30-36 h; Potency, µM (highest dose often 46.1 µM), without a hit: at the top dose activity change, positive = activation, usual class: activators; hit rate 2.8% among 210,000; further: % of control where 0% means no effect; nearly all actives have a fitted effect of over 55% in size
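HEK293 cells carry an SMN2 […]–luciferase reporter in which exon 7 inclusion puts luciferase in frame. Cells were plated 10-12 h before compound addition, then incubated 30-36 h at 37C. ONE-Glo luminescence was read; sodium butyrate at 4.5 mM final served as control.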
KinaseGlo FLuc = counter-screen: inhibitors of Kinase-Glo firefly luciferase | Q27757 | Kinase-Glo luciferase, ATP luminescence, 8 min | Potency, µM (titrated, usually from 38.3 µM), without a hit: at the top dose activity change, negative = inhibition, most hits filed as inhibitors | hit rate 0.28% among 200,000 | AID 1379; further: on the % scale 0 is the no-effect control and ±100 the full control effect; nearly all actives have a fitted effect of over 60% in size
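Substrate mix (final 50 mM imidazole pH 7.2, 50 mM KCl, 7 mM MgCl2, 10 uM ATP, 0.01% Tween 20, 0.05% BSA) plus pin-tool compound, then Kinase-Glo detection mix; 8 min ambient, luminescence read.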
NPC1 promoter act = NPC1 promoter activation. Huh7 NPC1 promoter luciferase reporter, 24 h. Potency, µM (highest dose often 9.22 µM), for inactives: at the highest dose activation, most hits filed as activators. hit rate 2.4% among 320,000. AID 485313; further: % of control where 0% means no effect; nearly all actives have a fitted effect of over 60% in size
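Readout is luciferase luminescence, reflecting NPC1 promoter activation in stably transfected Huh7 cells after 24 h compound exposure at 37 °C in reduced-serum medium with 10% FBS.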
FLuc modulator = firefly luciferase modulation, counter-screen for miR-21 project; hit rate 6.9% among 360,000; P08659; Potency, µM (doses to about 57.5 µM), for inactives: at the top dose activity change, negative = inhibition, actives largely listed as inhibitors; AID 588342; purified FLuc, Km substrates, luminescence inhibition;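 further: plate controls were vehicle for no effect and reference inhibitor for full effect; nearly all actives have a fitted effect of over 55% in size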
Target sequence (P08659 whole entry, looked up): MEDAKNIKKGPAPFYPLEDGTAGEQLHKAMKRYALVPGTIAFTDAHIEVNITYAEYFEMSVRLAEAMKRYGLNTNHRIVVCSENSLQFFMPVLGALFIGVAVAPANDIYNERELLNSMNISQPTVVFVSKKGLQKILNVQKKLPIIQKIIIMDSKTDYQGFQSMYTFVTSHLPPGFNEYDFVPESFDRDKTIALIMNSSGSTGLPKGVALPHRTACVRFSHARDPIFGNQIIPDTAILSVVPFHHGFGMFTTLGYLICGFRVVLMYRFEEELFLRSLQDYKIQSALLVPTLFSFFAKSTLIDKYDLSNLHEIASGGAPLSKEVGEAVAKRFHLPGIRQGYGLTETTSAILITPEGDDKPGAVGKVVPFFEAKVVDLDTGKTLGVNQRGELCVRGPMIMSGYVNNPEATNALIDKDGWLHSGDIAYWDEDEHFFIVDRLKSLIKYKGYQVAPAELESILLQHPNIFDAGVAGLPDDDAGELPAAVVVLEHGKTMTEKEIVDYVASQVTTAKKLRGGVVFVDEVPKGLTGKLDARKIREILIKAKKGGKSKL
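Biochemical qHTS of compounds, final roughly 60 µM downward over six points, against 10 nM purified firefly luciferase using Km concentrations of substrates (10 uM D-luciferin, 10 uM ATP) in Tris acetate pH 7.5 buffer; luminescence output.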
Rab9 promoter act = activates the Rab9 promoter. Huh7 Rab9 promoter-luciferase reporter, luminescence, 24 h. Potency, µM (titrated, usually from 9.22 µM), for inactives: top-dose activation, negative = inhibition, most hits filed as activators. hit rate 2.8% among 320,000. AID 485297; further: % of control where 0% means no effect; nearly all actives have a fitted effect of over 60% in size
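Huh7 cells stably carrying a Rab9 promoter-luciferase reporter, 1500 cells per well in OP-MEM I with 10% FBS, treated with compound 24 hours at 37C. Luciferase activity read by luminescence after 10 minutes with Amplite reagent.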
* = called active by the depositor; ? = inconclusive; · = no result shown; [ ] = dose if it differs, or a comment. The call rests on the fitted dose curve; in most records, active means well fitted curve in the direction sought with a large enough effect; inconclusive means small, poorly fitted or top-dose-only effect, or another doubt; inactive means no such curve, though single readings can be large; an effect the other way counts as inactive or inconclusive. Potency means the concentration at half of the fitted maximal effect.

SMILES | ELG1 genotox | SMN2 splice enh | KinaseGlo FLuc | NPC1 promoter act | FLuc modulator | Rab9 promoter act
O=C(N/N=C/c1ccoc1)c1ccc(Cl)cc1 | 5.9% | · | · | 0.7% | ? | 3.8%
N#CC(C#N)=C1C=CC=CN1/C(=C\c1ccccc1)C(=O)c1cccs1 | -2.5% | 8.0% | -0.6% | -2.8% | 19µM* | 1.2%
COC(=O)c1ccccc1NC(=O)Cc1nc(-c2ccc(OC)cc2)no1 | · | · | · | · | -17.6% | ·
Cc1ccc(C)c(/C(=N\N=C(N)N)C2CC2)c1 | · | -2.5%[9.22 µM] | -5.0%[7.66 µM] | · | · | ·
Cc1ccc2c(c1)COc1c3ccc(C(=O)NC(C)C)cc3nn1-2 | ? | · | · | 1.58µM* | 3.01µM* | ?
CC(=O)OCOC(=O)CN(CC(=O)OCOC(C)=O)c1ccccc1OCCOc1ccccc1N(CC(=O)OCOC(C)=O)CC(=O)OCOC(C)=O | · | -13.3% | · | · | · | ·
CCS(=O)(=O)N1CC(=O)N(c2ccc(Cl)cc2C)C(C)(C(=O)NC2CCCCCC2)C1 (centres undefined) | · | · | · | · | -4.7% | ·
COc1ccc(C(=O)N(O)c2ccccc2)cc1 | · | 3.3% | -1.4% | · | · | ·
C(=N\Nc1nc(N2CCOCC2)nc(N2CCOCC2)n1)/c1ccco1 | -3.4% | -12.4% | -0.7% | -6.0% | 3.7% | -0.2%
Cc1ccc(C(=O)COC(=O)C2CCC2)cc1 | 2.1% | · | · | -0.4% | 0.379µM* | -2.8%
COc1ccccc1N1CCN(C(=O)c2cc3c(=O)n(C)c4ccccc4c3s2)CC1 | · | -13.4% | · | · | -16.7% | ·
N#Cc1cnn2c(N)c(-c3ccc(Cl)cc3)cnc12 | 4.2% | 0.6% | 0.0% | 0.0% | -6.0% | 18.5%
Cc1ccc(-c2csc(C(C#N)=C3CCCC3)n2)cc1 | ? | 17.8µM* | -3.6% | 3.16µM* | 2.69µM* | 4.47µM*
COCCCNC(=O)CCc1c(C)nc2cc(-c3ccc(Cl)cc3)nn2c1C | · | 9.4% | · | · | ? | ·
CCOc1ccccc1NC(=O)CSc1nc2cc(OC)c(OC)cc2c2nc(CCn3c(C)nc4ccccc43)nn12 | · | 3.6% | · | · | -2.2% | ·
C=CCn1c(C)cc(C(=O)COC(=O)[C@@H](NC(=O)c2ccccc2Cl)C(C)C)c1C | ? | -2.1% | ? | ? | 0.151µM* | ?
O=C1OCCC1Sc1nnnn1-c1ccc(Cl)cc1 (centres undefined) | -0.5% | · | · | -3.7% | 10.7µM* | -2.5%
CCOc1ccc(N(CC)S(=O)(=O)N2CCCC(C(=O)Nc3cc(Cl)ccc3C)C2)cc1 (centres undefined) | · | · | · | · | -10.2% | ·
CCOc1ccc(Cl)cc1CN1CCOCC1 | -1.2% | -18.8% | -2.9% | -4.1% | 4.8% | 0.2%
CC1=CC(c2ccccc2)=Nc2ccc(C)cc2N1 | 11.6µM* | 10µM* | -25.2% | 3.55µM* | 6.75µM* | 3.98µM*
CCc1cccc(C)c1NC(=O)CCS(=O)(=O)c1ccc2c(c1)oc(=O)n2C | · | · | · | · | -6.8% | ·
O=C(NCC1CCCO1)c1cccc(Oc2ccccc2)c1 (centres undefined) | ? | · | · | 21.3% | 16.9µM* | ?
COc1ccccc1Nc1sc(C(=O)c2ccc3c(c2)OCO3)c(N)c1S(=O)(=O)c1ccccc1 | · | · | · | · | 2.0% | ·
O=C(COc1ccc(Cl)cc1Cl)N/N=C/c1ccc[nH]1 | 8.9% | · | · | -44.0% | 13.5µM* | -52.3%
CCCC(=O)N=C1SC2CS(=O)(=O)CC2N1c1ccc(-c2nc3ccc(C)cc3s2)cc1 (centres undefined) | 20.6µM* | · | · | 3.55µM* | 5.36µM* | 3.98µM*
SMILES | ELG1 genotox | SMN2 splice enh | KinaseGlo FLuc | NPC1 promoter act | FLuc modulator | Rab9 promoter act
COc1ccc(Cc2nc3ccc(C(=O)NCc4cc(C)no4)cc3o2)cc1 | 16.4µM* | · | · | 3.98µM* | 13.5µM* | 3.55µM*
CCN(CC)c1ccc(C(=O)NC(=S)N2CCN(Cc3ccc4c(c3)OCO4)CC2)cc1 | -3.4% | 11.9% | -3.5% | 0.1% | 21.3µM* | 1.3%
C/C(=N\OC(=O)c1ccc(Cl)cc1)c1sc(-c2ccccc2)nc1C | ? | ? | -2.2% | 3.98µM* | 3.9% | 3.98µM*
Cc1[nH]n(-c2ccc(S(=O)(=O)O)cc2)c(=O)c1N=Nc1ccccc1 | · | -3.1%[9.22 µM] | -4.6%[7.66 µM] | · | · | ·
COc1ccc(CNC(=O)c2cnc(N3CCCC3)nc2C)cc1 | · | · | · | · | -6.2% | ·
Cc1cc(-c2ccc(C)c(S(=O)(=O)N(C)c3ccc(C)c(C)c3)c2)on1 | · | · | · | · | -1.0% | ·
CCOc1ccc(OC(=O)c2c(-c3ccccc3Cl)noc2C)cc1 | · | · | · | · | 1.6% | ·
